Screening results as filed in PubChem BioAssay.
Most compounds without a hit are left out; they make up all but 3.3% or so of the library.
AmpC inh detg – qHTS Inhibitors of AmpC Beta-Lactamase (assay with detergent) | Potency, µM (doses to about 114 µM), inactives show at the top dose activity change, negative = inhibition, actives largely listed as inhibitors | P00811 | AmpC hydrolysis of nitrocefin, absorbance 480 nm, 0.01% Triton | 0.041% of 370,000 active;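 further: 0% = no-compound wells and -100% = no-enzyme wells; nearly all actives have a fitted effect of over 25% in size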
Target sequence (P00811 whole entry, looked up): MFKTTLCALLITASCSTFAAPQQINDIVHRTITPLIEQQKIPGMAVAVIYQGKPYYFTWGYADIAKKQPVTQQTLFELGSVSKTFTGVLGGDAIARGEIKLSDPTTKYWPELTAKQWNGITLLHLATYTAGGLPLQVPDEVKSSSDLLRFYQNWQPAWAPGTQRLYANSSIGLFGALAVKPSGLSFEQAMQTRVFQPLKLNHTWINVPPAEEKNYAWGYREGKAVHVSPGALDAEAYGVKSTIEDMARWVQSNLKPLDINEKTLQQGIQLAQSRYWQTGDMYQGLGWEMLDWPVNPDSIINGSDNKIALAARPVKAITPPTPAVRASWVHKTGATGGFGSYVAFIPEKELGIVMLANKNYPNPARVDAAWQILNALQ
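AmpC (5.3 nM in the dispensed reagent) in 20 mM phosphate pH 7.0 with 0.01% (detergent screen) or 0.0001% Triton X-100 was preincubated with compounds for 15 min at room temperature. Nitrocefin was then added from an 800 uM solution, and hydrolysis was followed at 480 nm.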
AmpC no deterg – qHTS Inhibitors of AmpC Beta-Lactamase (assay without detergent). P00811. AmpC nitrocefin hydrolysis, absorbance 480 nm, 0.0001% Triton. Potency, µM (highest dose often 57.1 µM), for the others: at the highest dose activity change, negative = inhibition, usual class: inhibitors. 0.52% of 330,000 active. AID 485341, 2010;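 further: plate controls were no compound for no effect and no enzyme for full effect; nearly all actives have a fitted effect of over 20% in size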
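20 mM phosphate pH 7.0 + 0.01% (detergent screen) or 0.0001% Triton X-100; 5.3 nM AmpC reagent; cpd preinc 15 min RT; nitrocefin (800 uM stock) to start; A480 q20 s × 4 min; Activity was normalised to no-enzyme and no-compound control wells.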
Sm TGR inh – qHTS Assay for the Inhibitors of Schistosoma Mansoni Peroxiredoxins; Schistosoma mansoni thioredoxin glutathione reductase (TGR), Q962Y6; 3% of 360,000 active; Potency, µM (highest dose often 114 µM), inactives show top-dose activity change, negative = inhibition, actives largely listed as inhibitors; purified TGR, DTNB reduction, TNB absorbance 405 nm; further: nearly all actives have a fitted effect of over 60% in size
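First, TGR (20 nM dispensed) and NADPH were mixed with compound. Second, a 15 min room-temperature incubation followed. Third, further NADPH and then DTNB were added to start the reaction. Finally, TNB absorbance was monitored kinetically.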
* = called active by the depositor; ? = inconclusive; / = no result given; [ ] = another dose, or the depositor's remark. The call rests on the fitted dose curve; in most records, active means well fitted curve in the direction sought with a large enough effect; inconclusive means small, poorly fitted or top-dose-only effect, or another doubt; inactive means no such curve, though single readings can be large; an effect the other way counts as inactive or inconclusive. Unless noted, on the % scale 0 is the no-effect control and ±100 the full control effect; potency means the concentration at half of the fitted maximal effect.

SMILES	AmpC inh detg	AmpC no deterg	Sm TGR inh
COC(=O)c1ccccc1NC(=O)c1noc2c1CSc1ccccc1-2	1%	/	3.5µM*
CCCCN(Cc1ccco1)S(=O)(=O)c1ccc(-c2ccc(=O)[nH]n2)s1	1%	-14%	25µM*
CN1C(=O)C2(SCC(=O)N2c2ccc(F)cc2)c2ccccc21 (configuration not stated)	17%	/	-5%
COc1ccc2c(c1)NC(c1ccc(Cl)cc1)=NC(c1cccs1)=N2	21%	/	9%
O=C(OCC(=O)N1CCN(c2ccccc2)CC1)c1ccccn1	-4%	-2%	-10%
CN(CC(=O)Nc1ccccc1Cl)C1CCS(=O)(=O)C1 (configuration not stated)	?	-18%	4%
COc1cc(/C=C(\C#N)C(=O)Nc2ccc(C)cc2)ccc1OCc1cc(=O)n2nc(C)sc2n1	0%	/	-4%
CCC(C(=O)Nc1ccc(C(C)C)cc1)n1nc(C)n2c(cc3cc(C)ccc32)c1=O (configuration not stated)	-1%	/	-4%
CCC(=O)Nc1c(C)ccc2nsnc12	-12%	-30%	9%[11.4 µM]
COc1cc(Cl)c(S(=O)(=O)N2CCCC2)cc1Cl	0%	27%	?
Cc1cccc(N2C(=O)C(Cl)=C(Nc3c(C)n(C)n(-c4ccccc4)c3=O)C2=O)c1C	-11%	43%	8.9µM*
Cc1ccc(NC(=O)[C@H](CSCc2ccccc2)N2Cc3ccccc3C2=O)cc1	5%	/	2%
Cc1cc(C)c2sc(NNC(=O)c3ccc(S(=O)(=O)N4CCc5ccccc5C4)cc3)nc2c1	-19%	3.5µM*	-14%
O=C1c2cccc3cccc(c23)C(=O)N1OS(=O)(=O)c1ccccc1	-3%	?	0%
Cc1nc2nc(SCC(=O)NCc3ccccc3)nn2c(C)c1Cc1ccccc1	13%	/	17%
N#Cc1ccc(C(=O)Nc2ccc(Cl)c(-c3nc4cc(Cl)ccc4o3)c2)c(F)c1	-2%	/	-5%
C#CCOCCOCCOCCNc1nc(N2CCN(C(=O)CCCCCCCCCCNC(=O)Cn3cc(CCCCCN)nn3)CC2)nc(N2CCN(C(=O)CCCCCCCCCCNC(=O)[C@H](CO)n3cc(CCCCCN)nn3)CC2)n1	18%	321%	40µM*
Cc1onc(-c2c(F)cccc2Cl)c1C(=O)N[C@@H]1C(=O)N2C(C(=O)O)C(C)(C)S[C@H]12 (some centres not stated)	2.5µM*	/	-27%
Cc1nonc1NCn1nnc2ccccc21	-18%	-8%	35µM*
COc1ccccc1C1NC(=O)c2n[nH]c(-c3cccs3)c21 (configuration not stated)	2%	/	-3%
CCOc1cc(CNc2ccc(O)cc2)cc(Br)c1OCc1ccccc1F	1%	4µM*	-15%
C=C1CCN(CC(=O)OC)S(=O)(=O)c2ccccc21	9%	-22%	32µM*
CCOC(=O)c1c(NC(=O)C(C)Sc2cn(CCNC(=O)c3ccc(OC)c(OC)c3)c3ccccc23)sc2c1CCC2 (configuration not stated)	10%	/	1%
COC(=O)C1=C(O)/C(=C\c2ccc(CNC(=O)C(=O)Nc3ccc(C)cc3)o2)N=C1C	4%	-17%	18µM*
COc1ccccc1C(=O)Nc1sc(Nc2ccccc2)nc1C(N)=O	21%	/	1%
SMILES	AmpC inh detg	AmpC no deterg	Sm TGR inh
Cc1ccc(NC(=O)Cc2ccc(NC(=O)N3CCCCc4ccccc43)cc2)cc1Cl	2%	/	0%
COc1ccccc1NC(=O)C1=C(C)Nc2nc(SCc3ccccc3)nn2C1c1cccs1 (configuration not stated)	?	/	-11%
O=C(Nc1c2c(nn1-c1cccc(Cl)c1)CS(=O)(=O)C2)c1ccco1	-6%	-9%	45µM*
COc1ccc(CNc2cc(C)ccn2)c(O)c1	0%	-15%	7.1µM*
Cc1c(C(=O)Nc2cccc(-c3nc4ccccc4s3)c2)oc2ccc(F)cc12	19%	/	-2%
CCn1cc2nc(SCC(=O)Nc3ccccc3C(F)(F)F)n(Cc3ccc(C)cc3)c(=O)c2n1	-9%	/	-14%
CCc1ccccc1N1CC(c2nc3ccccc3n2CCC2CCCCC2)CC1=O (configuration not stated)	-4%	/	-3%
COc1ccc(NC(=O)C(C)Sc2cc(-c3ccccc3)nc(C)n2)cc1Cl (configuration not stated)	17%	/	10%
Cc1ccc(CN(Cc2ccco2)C(=O)COc2cc(C)c(Cl)c(C)c2)cc1	19%	/	8%
O=C(NC1CC(=O)N(c2cccc(F)c2)C1)c1cc2ccccc2o1 (configuration not stated)	1%	/	10%
Cc1ccc(-c2nn(-c3ccccc3)cc2C=O)o1	-5%	-8%	13µM*
COc1ccc(-n2ccc(=O)c(C(=O)Nc3ccc(S(=O)(=O)Nc4nccs4)cc3)n2)cc1	50µM*	-30%	-3%
O=S(=O)(c1ccccc1)c1nc(-c2ccco2)oc1N1CCOCC1	-1%	-18%	11%
O=C(CSC1CS(=O)(=O)c2cc([N+](=O)[O-])ccc21)NNC(=O)c1ccc(Cl)cc1 (configuration not stated)	-6%	-40%	16µM*
CCCCSc1nnc2n(-c3cccc(C)c3)c(=O)c3c4c(sc3n12)CCCC4	-1%	/	-11%
Cc1ccc(-n2nc3c(N4CCC(C(=O)NCCC(C)C)CC4)nnc(C)c3c2C)cc1	-1%	/	-12%
O=C(O)CCCN1C(=O)/C(=C\c2ccc(-c3nc4ccccc4s3)o2)SC1=S	-9%	70%	35µM*
CCc1cccc(C)c1NC(=O)COC(=O)c1c2c(nc3ccccc13)/C(=C\c1cccs1)CCC2	-4%	-49%	-8%
CCOc1ccc(/C=C/c2nc(C#N)c(N3CCN(CC)CC3)o2)cc1	-7%	/	0%
O=C(COC(=O)CCN1C(=O)/C(=C\C=C\c2ccccc2)SC1=S)Nc1ccc(Br)cc1	3%	18µM*	/
O=C(Cn1c(=O)oc2cc(S(=O)(=O)NCc3ccccc3)ccc21)N(CCO)Cc1ccccc1	0%	/	-1%
C/C(=N\NC(=O)C1CC1)c1cccc(NC(=O)c2cccc(Cl)c2)c1	-1%	-10%	2%
Cc1ccc(CSc2ccc(-c3ccco3)nn2)cc1	-3%	-24%	?
CCCCn1c(N)c(N(CC(C)C)C(=O)C2=NN(c3ccccc3)C(=O)CC2)c(=O)[nH]c1=O	4%	-12%	89µM*
O=C(CC(C(=O)O)P(=O)(c1ccccc1)c1ccccc1)c1ccc(Br)cc1 (configuration not stated)	0%	-26%	28µM*
CC(C)CC(NC(=O)/C(=C\c1ccco1)NC(=O)c1ccco1)C(=O)O (configuration not stated)	5%	-13%	35µM*
O=C(Nc1nccs1)C(=O)c1c[nH]c2ccccc12	1%	-25%	-4%
Cc1ccc(NC(=O)C2=CC(c3ccc4c(c3)OCO4)=NS(=O)(=O)N2C)cc1	18%	/	7%
C#CCOCCOCCOCCNc1nc(N2CCN(C(=O)CCCCCCCCCCNC(=O)[C@H](CCCCN)n3cc(CCCC(=O)O)nn3)CC2)nc(N2CCN(C(=O)CCCCCCCCCCNC(=O)[C@H](CCCCN)n3cc(CCCC(=O)O)nn3)CC2)n1	-12%	174%	?
Cc1c(Cl)cccc1NC(=O)CC(c1cccs1)N1Cc2ccccc2C1=O (configuration not stated)	7%	/	0%
